Compound activity: PubChem BioAssay, National Center for Advancing Translational Sciences (NCATS)
An excerpt weighted towards active compounds, which were near 3.6% of everything screened.
GALC G270D act: A Novel Cell-Based Assay to Identify Small Molecules for B -Galactocerebrosidase; P54803; 145M-Twi-hGALC-G270D cells (Twitcher mouse brain line with human GALC G270D), HMU-beta-Gal fluorescence, 48 h; Potency, µM (top dose mostly 57.5 µM), hits mostly activators; 45,000 compounds, 0.1% hits; note: 0% is about no effect; nearly all actives have a fitted effect of over 65% in size
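Fluorogenic HMU-b-Gal hydrolysis (0.1 mM final, pH 5.2 citrate-phosphate with 1 mg/mL sodium taurocholate; carbonate stop buffer) measures mutant GALC activity after compound treatment of live 145M-Twi Twitcher brain cells stably carrying human GALC-G270D, with wild-type GALC line alongside; activation sought.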
mTORC1 inh: Acumen qHTS Assay for Inhibitors of the mTORC1 Signaling Pathway in MEF (Tsc2-/-, p53-/-) Cells: Sytravon; Tsc2-/- p53-/- MEF, phospho-rpS6 immunofluorescence/PI, 24 h; 44,000 compounds, 0.78% hits; Potency, µM (titrated, usually from 38.3 µM), inactives show at the highest dose activity change, negative = inhibition, hits mostly inhibitors; AID 493208, 2011;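 note: plate controls were DMSO for no effect and rapamycin for full effect; nearly all actives have a fitted effect of over 50% in size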
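Immunofluorescence of rpS6 phosphorylation in Tsc2-/-, p53-/- MEFs after 24 h compound exposure, normalized to propidium iodide signal. Activity is expressed as % positive cells, thresholded with 7.5 nM rapamycin.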
S16 viability: Cell viability qHTS assay in S16 Pmp22-F2sN cells; S16 Pmp22-F2sN Schwann cells viability, CellTiter-Glo, 24 h; Potency, µM (series often up to 57.5 µM), for the others: top-dose activity change, negative = cytotoxicity, actives largely listed as cytotoxic; 43,000 compounds, 0.48% hits; note: % is set by controls: 0 for no effect and ±100 for the full control effect; nearly all actives have a fitted effect of over 65% in size
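Luminescence from CellTiter-Glo, read by CCD camera after a 15 min room-temperature incubation, served as the viability signal. Reporter Schwann cells (S16 Pmp22-F2sN) had been treated with pin-transferred compounds for 24 h at 37C.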
OvCa metastasis: Primary qHTS assay for Inhibitors of ovarian cancer metastasis using an organotypic tumor microenvironment (TME) model; SKOV3ip1-GFP adhesion/invasion on 3D omental model, fluorescence; Potency, µM (titrated, usually from 45.8 µM), for the others: at the highest dose activity change, negative = inhibition, actives largely listed as inhibitors; 46,000 compounds, 0.1% hits; AID 1963576, 2024;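 note: plate controls were DMSO wells for no effect and tomatine positive control wells for full effect; nearly all actives have a fitted effect of over 65% in size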
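qHTS, 4-pt dose (0.36-46 umol/L); SKOV3ip1-GFP, 1,200 cells/well, no FBS; primary omental fibroblast/mesothelial co-culture 48 h pre-grown; 2 h RT + 16 h 37 C; PBS wash, 4% PFA; GFP count 488/509 nm.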
NTMT1 inhibitor: Primary qHTS for Inhibitors of N-terminal methyltransferase 1 (NTMT1): MTaseGlo Assay | N-terminal Xaa-Pro-Lys N-methyltransferase 1 (Homo sapiens), Q9BV86 | NTMT1 MTase-Glo SAH luminescence, purified enzyme | Potency, µM (top dose mostly 114 µM), inactives show at the top dose activity change, negative = inhibition, actives largely listed as inhibitors | 59,000 compounds, 2.5% hits;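 note: plate controls were DMSO vehicle for no effect and no enzyme for full effect; nearly all actives have a fitted effect of over 65% in size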
Target sequence (Q9BV86 whole entry, looked up): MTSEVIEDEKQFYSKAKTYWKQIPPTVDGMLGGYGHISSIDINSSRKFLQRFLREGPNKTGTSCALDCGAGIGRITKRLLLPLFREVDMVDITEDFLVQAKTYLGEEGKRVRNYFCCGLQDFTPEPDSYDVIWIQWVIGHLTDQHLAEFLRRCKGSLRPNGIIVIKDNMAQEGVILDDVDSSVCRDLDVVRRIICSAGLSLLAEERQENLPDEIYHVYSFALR
PMP22 txn: Cell-based coincidence reporter assay to measure PMP22 gene transcription in S16 Pmp22-F2sN cells - Primary screen. S16 Pmp22-F2sN Schwann cells (luciferase reporters placed in the Pmp22 gene), FLuc/NLuc coincidence luminescence, 24 h. Potency, µM (top dose mostly 57.5 µM), without a hit: top-dose activity change, negative = inhibition, usual class: inhibitors. 43,000 compounds, 2% hits. AID 1508649, 2021; active = clear falling dose curves in both reporters; inconclusive = both reporters move, but less clearly or upward; inactive = either reporter flat; the % is the NLuc reporter signal; note: % is set by controls: 0 for no effect and ±100 for the full control effect
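Schwann cells carrying the coincidence reporter were exposed to library compounds for 24 h at 37C, then lysed and read for FLuc and, after quenching, NLuc luminescence on a CCD imager.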
Starred values were filed as active, the others as inactive; i = inactive; ? = inconclusive; · = no result given; ! = a repeat was not active; [ ] = dose if it differs, or a comment. Unless noted, calls come from the whole dose curve; as a rule, active = well fitted curve in the direction sought with a large enough effect; inconclusive = small, poorly fitted or top-dose-only effect, or another doubt; inactive = no such curve, though single readings can be large; an effect the other way counts as inactive or inconclusive. Potency is the fitted concentration of half-maximal effect.

SMILES	GALC G270D act	mTORC1 inh	S16 viability	OvCa metastasis	NTMT1 inhibitor	PMP22 txn
Cc1ccc2c(c1)c(=O)c1ccccc1n2CCCC(=O)Nc1c(F)cccc1F	1.1µM*	-5%	3%	i	6%	12%
COc1ccc(C2CC(=O)c3c([nH]c(C(=O)OC4CCCCCC4)c3C)C2)cc1OC (stereo not given)	i	-17%	25%	2%	89µM*	7%
CCCn1c(=N)c(C(=O)NCC2CCCO2)cc2c(=O)n3cc(C)ccc3nc21 (stereo not given)	13µM*	-3%	8%	-2%	-4%	?
CSc1ncc(C(=O)Nc2ccccc2C(F)(F)F)c(-c2ccccc2)n1	i	-11%	-2%	2%	89µM*	-24%
Cc1cc(N2CCCCC2)nc2ccc(NC(=O)/C=C/c3ccccc3Cl)cc12	i	-15%	?	-22%	-1%	?
N#Cc1ccc(N2CCN(S(=O)(=O)c3ccc4c(c3)CC(=O)N4)CC2)cc1	·	·	·	·	-14%	·
COc1cc(C(=O)Nc2ccc3nc4n(c(=O)c3c2)CCCCC4)cc(OC)c1OC	i	2%	?	3%	50µM*	-21%
Cc1ccccc1CNC(=O)c1ccc2[nH]c(C)c(C)c2c1	i	-7%	-11%	-8%	79µM*	-1%
CC(C)CCCC(C)NCCC(C)C (stereo not given)	i	·	·	·	22%[57.5 µM]	·
COc1ccc(NC(=O)c2[nH]c(C)c(C(C)=O)c2C)cc1S(=O)(=O)Nc1cccc(C#N)c1	·	·	·	·	13%	·
COc1cc(/C=C(\C#N)c2nc3ccc(C)cc3[nH]2)ccc1OC(C)C	i	-4%	17%	-10%	0%	-4%
CC(=O)c1ccc(N2CCN(C(=O)CCC(=O)Nc3ccc4nc(N5CCCCC5)cc(C)c4c3)CC2)cc1	i	-8%	-10%	26%	?	-23%
Cc1ccccc1Cn1c(CN2CCC(C(=O)NCCN(C)C)CC2)cc2ccccc21	i	7.4µM*	?	?	-6%	?
CNC1CN(c2ccc3c(=O)c(C(=O)O)cn(-c4nccs4)c3n2)CC1OC (stereo not given)	·	·	·	·	8%[12.6 µM]	·
C=CC(=O)Nc1cccc(Nc2nc(Nc3ccccc3)ncc2C)c1	·	·	·	·	45µM*	·
O=C(O)c1ccc(O)c2ncc(-c3ccc(N4CCOCC4)cc3)cc12	·	·	·	·	10%	·
C1Cc2[nH]nc(-c3nn[nH]n3)c2C1	·	·	·	-7%	?	·
COc1ccc(OC)c(C2CC(=O)c3c([nH]c(C(=O)OCc4ccc(C)cc4)c3C)C2)c1 (stereo not given)	i	6.6µM*	?	i	2%	-16%
CCC(=O)Nc1cc(-c2nc3cc(C)cc(C)c3o2)ccc1C	i	?	14%	-32%	3%	-7%
Cc1ccc(NC(=O)CSc2ncc3c(n2)-c2ccc(Cl)cc2N(C)S3(=O)=O)cc1F	i	-8%	10%	6%	11%	?
COc1cc(-c2nc3cnccn3c2Nc2ccc(C(C)C)cc2)ccc1O	i	15µM*	?	-22%	0%	?
Cc1ncc([N+](=O)[O-])n1C	i	·	·	·	40%[57.5 µM]	·
O=C(NCC(c1ccco1)S(=O)(=O)c1cccs1)c1ccc(Cl)cc1 (stereo not given)	i	0%	-10%	8%	6%	-24%
O=C1CC(c2ccccc2)Cc2[nH]c(=O)c(-c3nc(-c4ccc(Cl)cc4)cs3)cc21 (stereo not given)	i	5.8µM*	?	-27%	12%	0.75µM*
Cc1cc(Nc2ncnc3ccc(NC4=NC(C)(C)CO4)cc23)ccc1Oc1ccn2ncnc2c1	·	·	·	·	-18%	·
SMILES	GALC G270D act	mTORC1 inh	S16 viability	OvCa metastasis	NTMT1 inhibitor	PMP22 txn
COc1ccc2nc(NC(=O)c3nc(SCc4ccccc4F)ncc3Cl)sc2c1	i	2%	11%	3%	7%	-1%
COc1ccc(-c2noc(CN3CCN(c4ccccc4OC)CC3)n2)cc1OC	i	-6%	?	i	-4%	-12%
Cc1cc2c(s1)c1cnn(Cc3ccc(OC(F)F)cc3)c(=O)c1n2C	·	·	·	·	3%	·
CC(=O)c1ccc(NS(=O)(=O)c2ccc(-c3cnc(C4CC4)o3)cc2)cc1	i	-1%	6%	i	13%	-3%
O=C(O)c1cccnc1Nc1cccc(C(F)(F)F)c1	i	·	·	17%	?	·
Cc1cc(N2CCCCC2)nc2ccc(NC(=O)/C=C/c3ccccc3OC(C)C)cc12	i	16µM*	4%	i	3%	-8%
CCOc1ccccc1C(=O)Nc1ccc2nc(N(CC)CC)cc(C)c2c1	i	-21%	?	-2%	-5%	-23%
COC(=O)c1c(C)oc2ccc(N(C(=O)c3ccncc3)S(=O)(=O)c3ccc(OC)cc3)cc12	i	?	?	-1%	22%	5.3µM*
Cc1cc2c(s1)c1cnn(Cc3ccc(SC(F)(F)F)cc3)c(=O)c1n2C	·	·	·	·	11%	·
Fc1ccc(Nc2nc3nonc3nc2Nc2cccc(C(F)(F)F)c2)cc1	i	?	8.9µM*	-3%	7%	7.3µM*
Cc1noc(C)c1-c1ccc2ncnc(NCc3ccc(C(F)(F)F)o3)c2c1	·	·	·	·	6%[57.5 µM]	·
Oc1cc(O)cc(/C=C/c2ccc(O)c(O)c2)c1	·	·	·	·	35µM*	·
CCN(CC)c1cc(C)c2cc(NC(=O)/C=C/c3cc(OC)c(OC)c(OC)c3)ccc2n1	i	18µM*	?	?	-22%	?
CCOC(=O)c1c(-c2ccc(C)o2)csc1NC(=O)CSc1nnnn1-c1ccccc1	·	·	·	·	3.5µM*	·
CC(C)(C)OC(=O)N1CCN(c2ccc(NCc3ccc(-c4cccc([N+](=O)[O-])c4)o3)cc2)CC1	·	·	·	·	-23%	·
COc1ccc2c(c1)Oc1nc(-c3ccc(C)cc3)nc(SCC(=O)Nc3cccc(C(=O)O)c3)c1C2	·	·	·	·	22µM*	·
